Screening data deposited in PubChem BioAssay by National Center for Advancing Translational Sciences (NCATS).
The list is not random: actives were taken first. Their share in the collection is about 7.9%.
LASV entry inh – qHTS for Inhibitors of binding or entry into cells for Lassa Virus | Lassa virus pseudotype entry inhibition, cell reporter | Potency, µM (titrated, usually from 37.9 µM), actives largely listed as inhibitors | 300,000 tested, 1.2% active; calls by dose curve; tested in HEK293 cells; also: nearly all actives have a fitted effect of over 50% in size
HCMV inh – qHTS Assay for inhibitors of the human cytomegalovirus (HCMV) | 410,000 tested, 4.5% active | activity change, negative = inhibition, % at 57.5 µM | AID 1259415, 2018 | HFF cells, HCMV-luciferase reporter, 72 h; active compounds read low; in the data active = activity change below about -60%; inconclusive = no clear call, values can overlap the other calls; inactive = above about -39%
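Steps: HFFs plated, 16 h 37C; compounds added; HCMV-luciferase added to MOI 1 PFU/cell; 72 h 37C; OneGlo reagent, 5 min room temperature; luminescence read, normalized to controls.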
HCV inh – qHTS Assay for Inhibitors of Hepatitis C Virus (HCV) | Huh7.5.1 HCVcc-Cre infection, luciferase reporter, 44 h | Potency, µM (top dose mostly 41.8 µM), usual class: inhibitors | 340,000 tested, 3.4% active | AID 651820, 2012; active = well fitted inhibition curve with a large enough effect; inconclusive = small, poorly fitted or top-dose-only effect, or another doubt; inactive = no such curve, though single readings can be large or run the other way
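Antiviral activity was scored by luciferase reporter output from cells infected with HCVcc-Cre (~0.5 moi) in presence of compound, 44 h infection period, cells seeded 1,000/well 4 h prior.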
FMDV antiviral – High Throughput Screening for Foot and Mouth Disease Virus Antivirals; FMDV antiviral cell-based qHTS; Potency, µM (titrated, usually from 57.9 µM), hits mostly inhibitors; 410,000 tested, 1.2% active; AID 1159524, 2015; calls by dose curve; tested in HEK293T cells; also: read-out not given here; nearly all actives have a fitted effect of over 45% in size
Marburg entry inh – qHTS for inhibitors of binding or entry into cells for Marburg Virus. Marburg virus pseudotyped entry inhibition, cell reporter. Potency, µM (series often up to 37.8 µM), hits mostly inhibitors. 300,000 tested, 1.8% active. AID 540276, 2011; calls by dose curve; tested in HEK293 cells
Large screens that a line does not name were inactive.

O=C(Oc1c(CN2CCOCC2)cc(Cl)c2cccnc12)c1cccs1	LASV entry inh inconclusive, HCMV inh -98.2, HCV inh inconclusive, Marburg entry inh 10µM
COC(=O)CN1C(=O)CSc2ccc(S(=O)(=O)Nc3ccc(Cl)cc3C)cc21	none (no result: HCV inh, Marburg entry inh)
COC(=O)C1=C(C)N(Cc2ccco2)C(=O)/C1=C\c1ccc([N+](=O)[O-])cc1	LASV entry inh inconclusive, FMDV antiviral 22.4µM, Marburg entry inh inconclusive
O=C(CSc1ccccc1)Nc1ccccc1C(=O)O	LASV entry inh inconclusive, Marburg entry inh 18µM
COc1cc(-c2[nH]ncc2CN2CCSCC2)cc(OC)c1OC	HCV inh inconclusive
CCCNc1nc2c(c(=O)n(C)c(=O)n2C)n1Cc1cccc(C)c1	HCMV inh -62.3, HCV inh inconclusive, FMDV antiviral inconclusive
COc1ccc(CNC(=O)c2ccc3c(c2)NC(=O)C(CS(=O)(=O)Cc2ccccc2Cl)N3)cc1 (centres undefined)	none (no result: HCV inh, Marburg entry inh)
COc1cc(Cl)c(C)cc1NC(=O)CN(C)Cc1cccc(OC)c1OC	HCV inh 10µM (no result: LASV entry inh, Marburg entry inh)
Cc1ccc(S(=O)(=O)NC(=O)Cn2nnc(-c3ccccc3)c2COc2ccc3ccccc3c2)cc1	none (no result: LASV entry inh, HCV inh, Marburg entry inh)
CCOC(=O)CC1(CCc2ccccc2)Oc2ccccc2N1S(=O)(=O)c1ccc(C)cc1 (centres undefined)	HCMV inh inconclusive (no result: LASV entry inh, HCV inh, Marburg entry inh)
Cc1c(C(=O)Nc2cccc(F)c2)cnn1-c1ccccc1	LASV entry inh inconclusive, HCV inh 11µM, Marburg entry inh inconclusive
CC(=O)N1CCN(CC(=O)Nc2ccc(Cl)c(S(=O)(=O)N(C)C)c2)CC1	HCMV inh inconclusive, Marburg entry inh inconclusive
Oc1ccc(C[C@H]2CNC(=S)N2CC2CCCN2C[C@H](Cc2ccccc2)N2C[C@H](Cc3ccc(O)cc3)N(CC3CCCCC3)C2=S)cc1 (some centres undefined)	HCMV inh -85 (no result: LASV entry inh, HCV inh, Marburg entry inh)
Cc1cc(C(=O)N2CCN(c3cccc(Cl)c3)CC2)c2c(C)nn(-c3ccccc3Cl)c2n1	HCMV inh inconclusive, FMDV antiviral inconclusive, Marburg entry inh inconclusive (no result: HCV inh)
Cc1ccc2nc(CSc3nnc4ccccn34)cc(=O)n2c1	none
Cc1cc2oc(=O)cc(Cn3ncc(Cl)c(Cl)c3=O)c2cc1Cl	LASV entry inh inconclusive, HCV inh 11µM, FMDV antiviral inconclusive, Marburg entry inh inconclusive (no result: HCMV inh)
COc1cccc(NC(=S)N2CCN(S(=O)(=O)c3ccc(F)cc3)CC2)c1	HCMV inh -63.1
COC(=O)CS(=O)(=O)c1ccsc1C(=O)Nc1ccc(F)cc1	none
C=COC(=O)NC1CCc2cc(OC)c(OC)c(OC)c2-c2ccc(SC)c(=O)cc21 (centres undefined)	LASV entry inh inconclusive, HCMV inh inconclusive
NC(=S)N/N=C/c1ccc(OC(=O)c2cccnc2)cc1	none (no result: LASV entry inh, Marburg entry inh)
Cc1ccc(/C(=N\O)c2oc3c(C)c4oc(=O)cc(C)c4cc3c2C)cc1	LASV entry inh 0.37µM, HCV inh 5.6µM, FMDV antiviral inconclusive, Marburg entry inh 2.9µM
CCOC(=O)c1c(NC(C)=O)c2c3c(sc2n1Cc1ccc(Cl)cc1)CCCC3	none (no result: LASV entry inh, HCV inh)
COc1cc(C(=O)Nc2sc3c(c2C(=O)O)CCC3)cc(OC)c1OC	LASV entry inh inconclusive, Marburg entry inh inconclusive
COc1ccc(NC(=O)C(c2ccccn2)N(C(C)=O)c2ccc(C)cc2)cc1 (centres undefined)	none
CCOC(=O)c1c(NC(=O)COc2ccc(Cl)cc2Cl)sc2c1CCCCC2	none (no result: HCV inh, Marburg entry inh)
CN(Cc1ccc(Cl)cc1)C(=O)CCl	HCMV inh -64.3, HCV inh inconclusive, FMDV antiviral 25.1µM (no result: LASV entry inh, Marburg entry inh)
CCCCOc1ccccc1NC(=O)CC1Sc2ccccc2NC1=O (centres undefined)	none (no result: HCV inh)
CC(=O)c1c(C)[nH]c(C(=O)COc2ccc3ccc(=O)oc3c2)c1C	HCV inh 8.9µM, FMDV antiviral 28µM, Marburg entry inh inconclusive
O=[N+]([O-])c1ccc(S(=O)(=O)c2ccccc2)nc1	HCMV inh -98.0, HCV inh inconclusive, FMDV antiviral 35.5µM (no result: LASV entry inh, Marburg entry inh)
COC(=O)N1CCC2(CC1)CN(c1cccc(-c3ccccc3)c1)C2	none (no result: LASV entry inh, HCMV inh, HCV inh, Marburg entry inh)
O=c1cc(N2CCN(c3ccc(F)cc3)CC2)[nH]c(=O)n1-c1ccc(Br)cc1	none (no result: HCV inh, Marburg entry inh)
CCc1ccc(C2NC(=S)NC3=C2C(=O)CC(C)(C)C3)cc1 (centres undefined)	Marburg entry inh inconclusive
CCCCCOc1ccc(Br)cc1CSC(=N)N	HCMV inh -98, HCV inh 7.9µM, FMDV antiviral 16µM (no result: LASV entry inh, Marburg entry inh)
COc1cc(OC)c(CN2CCCN(C)CC2)cc1Br	LASV entry inh inconclusive, HCV inh 7.08µM, Marburg entry inh inconclusive
CCCCCCn1c(NCC)nc2c1c(=O)n(C)c(=O)n2C	LASV entry inh inconclusive, HCMV inh -88.5, HCV inh 5.62µM, FMDV antiviral inconclusive, Marburg entry inh inconclusive
O=C(Nc1cccc(C(=O)N2CCN(c3cccc(Cl)c3)CC2)c1)c1ccccc1	HCV inh 14µM (no result: LASV entry inh, Marburg entry inh)
CC(C)c1ccccc1NC(=S)NC(C)c1ccccc1 (centres undefined)	HCMV inh -87, Marburg entry inh inconclusive
CCS(=O)(=O)N1CCc2cc(C(=O)Nc3cc(Cl)ccc3C)ccc21	none (no result: HCV inh)
Cc1ccc(SCc2nc(-c3ccc(C(=O)NCc4ccc(Cl)cc4)cc3)oc2C)cc1	none (no result: HCV inh, Marburg entry inh)
COc1cc(/C=C(\C#N)C(=O)Nc2nnc(C(F)(F)F)s2)ccc1OCc1ccc(C(F)(F)F)cc1C(F)(F)F	LASV entry inh 15µM (no result: HCMV inh, HCV inh, FMDV antiviral)
CCc1nc(-c2cc3ccc(C)cc3[nH]c2=O)no1	LASV entry inh inconclusive, HCMV inh -71
O=[N+]([O-])c1cc(Cl)cc(/C=N/Nc2nc3ccccc3s2)c1O	LASV entry inh inconclusive, HCV inh 11µM, Marburg entry inh inconclusive
CC(C(=O)NC1CCCC1)N(C(=O)Cn1nnc(-c2ccc(F)cc2)n1)c1ccccc1F (centres undefined)	LASV entry inh inconclusive, Marburg entry inh 8.2µM
CC(=O)Nc1ccc(S(=O)(=O)Nc2cccc(-c3nc4ccccc4o3)c2)cc1	LASV entry inh inconclusive, HCV inh 13µM, Marburg entry inh inconclusive
O=S(=O)(c1ccccc1)N1[C@@H]2CC[C@@H](C2)[C@H]1c1nc2c(OCC3CCOCC3)cccc2[nH]1	none (no result: LASV entry inh, HCV inh, FMDV antiviral, Marburg entry inh)
Cc1cc(S(=O)(=O)c2ccc([N+](=O)[O-])cn2)ccc1Br	LASV entry inh inconclusive, HCMV inh -98.1, HCV inh inconclusive, FMDV antiviral 8.91µM, Marburg entry inh 10µM
O=C(NC1CCCC1)C(c1ccccc1)N(Cc1ccc2c(c1)OCO2)C(=O)Cc1cccs1 (centres undefined)	LASV entry inh inconclusive, Marburg entry inh inconclusive
Cc1ccc(C)c(NC(=O)NNS(=O)(=O)c2ccc(C)c(C)c2)c1	none (no result: LASV entry inh, Marburg entry inh)
Cc1ccc(S(=O)(=O)N(C)c2ccc(OCC(=O)Nc3nnc(C4CC4)s3)cc2)cc1	Marburg entry inh inconclusive
O=C(c1cc(COc2ccc(F)cc2Cl)on1)N1CCC(OCc2cccnc2)CC1	HCMV inh -68
